Measurements: PubChem BioAssay (NCI)
About 83,000 compounds went through this panel and 20% of them were active in at least one assay; those are over-represented in the sample as a whole.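 For each line, cells grew in 96-well plates with the test compound present at a single concentration for 48 hours.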 Activity calls are given as the source filed them. The calls were made as follows: active = growth percent below 10; inactive = the rest.

Tests used:
Test in all cases: NCI-60 one-dose screen, 48 h (100 = growth as untreated, 0 = no growth, -100 = all killed)
Conditions in all cases: 10 µM
[1] = system: HCT-15 colon
[2] = system: HT29 colon
[3] = system: SNB-75 CNS
[4] = system: SNB-19 CNS
[5] = system: U251 CNS
[6] = system: PC-3 prostate
[7] = system: SK-MEL-5 melanoma
[8] = system: UACC-62 melanoma
[9] = system: LOX IMVI melanoma
[10] = system: SK-MEL-2 melanoma
[11] = system: EKVX NSCLC
[12] = system: SN12C renal
[13] = system: UO-31 renal
[14] = system: TK-10 renal
[15] = system: ACHN renal
[16] = system: CAKI-1 renal
[17] = system: A498 renal
[18] = system: CCRF-CEM leukemia
[19] = system: MOLT-4 leukemia
[20] = system: SK-MEL-28 melanoma

Measured: growth

CC1(C)CC(=O)c2c(nc3ccc(Cl)cc3c2-c2ccccc2)C1
inactive: [1] 81.3% | [2] 98.6% | [3] 95.7% | [4] 90% | [5] 102% | [6] 48.7% | [7] 73% | [8] 75.3% | [9] 93.4% | [10] 81.2% | [11] 95.9% | [12] 92.5% | [13] 66% | [14] 118% | [15] 93.9% | [16] 85.5% | [17] 115% | [18] 49.5% | [19] 68.2%

COc1ccc2nc(NC(=O)Nc3c(F)cccc3F)sc2c1
inactive: [1] 101% | [2] 102% | [3] 118% | [4] 97.2% | [5] 95% | [6] 95% | [7] 91.2% | [8] 94.4% | [9] 106% | [20] 103% | [10] 114% | [13] 102% | [15] 106% | [16] 104% | [17] 87.9% | [18] 96.1% | [19] 98.3%

NC1CCC(Nc2nc(NCc3cc(Cl)ccc3O)c3ncn(C4CCCC4)c3n2)CC1 (centres undefined)
active: [1] -10.1% | [2] -16.9% | [3] -85.8% | [4] 9.87% | [5] -22.8% | [6] -8.24% | [7] -93.7% | [8] -58.8% | [9] -73.7% | [10] -73.7% | [11] -18.7% | [13] 1.65% | [14] -3.98% | [15] -5.98% | [16] 9.61% | [17] -67.1% | [18] -0.96% | [19] -15.5%

Cc1cc(C)c2c(Nc3ncnc4c3sc3nc(C)cc(C)c34)n[nH]c2n1
inactive: [1] 93.2% | [2] 102% | [3] 94.4% | [4] 95.8% | [5] 99.4% | [6] 88.4% | [7] 99.1% | [8] 95.4% | [9] 95.5% | [10] 114% | [12] 99.3% | [13] 90.9% | [14] 104% | [15] 93.6% | [16] 101% | [17] 92.3% | [18] 95.3% | [19] 94.1%

CCCCCCCCCCCCc1ccc(C(=O)/C=C/C(=O)O)cc1
active: [1] -19.4% | [8] -16.8% | [9] -62.4% | [18] -17.6% | [19] -15.1%
inactive: [2] 27.8% | [3] 74.5% | [4] 94.4% | [5] 80.1% | [6] 82.9% | [7] 92.1% | [20] 26.4% | [10] 93.1% | [13] 85.3% | [14] 68.7% | [15] 55.9% | [16] 91.1% | [17] 81.7%

O=C(NCc1cn(Cc2cccc(Oc3ccccc3)c2)nn1)c1cccnc1Nc1ccccc1
inactive: [1] 30.7% | [2] 47.8% | [3] 54.2% | [4] 67.1% | [5] 42.2% | [6] 44.5% | [7] 40.8% | [8] 53.5% | [9] 45.1% | [10] 55.1% | [11] 58.7% | [12] 50.2% | [13] 54.4% | [15] 54.5% | [16] 48.1% | [17] 19.7% | [19] 38%

COc1cc(OC)cc(N2CCN(C(=O)Nc3nc4cc(F)ccc4nc3OC)CC2)c1
inactive: [3] 27.9% | [4] 28.7% | [6] 22.4% | [8] 47.9% | [9] 23.6% | [20] 77.1% | [10] 42.1% | [12] 29.6% | [13] 34.5% | [14] 47.5% | [15] 30.2% | [16] 29.7% | [18] 14.7%
active: [1] 7.06% | [2] 3.96% | [7] -42.2% | [17] -8.09% | [19] 8.4%

CCN(CCCNC(=O)Cc1cc(=O)oc2cc(N(C)C)ccc12)CCNc1ccnc2cc(Cl)ccc12
inactive: [1] 83.2% | [2] 18.6% | [3] 88.6% | [4] 91.5% | [6] 78.7% | [7] 76.2% | [8] 98.7% | [9] 66.4% | [20] 85% | [10] 117% | [11] 99.8% | [13] 84.7% | [14] 87.4% | [15] 78.6% | [16] 106% | [17] 81.5% | [18] 53.9% | [19] 44.4%

Cc1nc(N)sc1Sc1nc2ccc(Cl)cc2c(=O)n1-c1ccc(Oc2ccccc2)cc1
inactive: [1] 55.4% | [2] 55.9% | [3] 96% | [4] 69.4% | [6] 48.9% | [7] 76.1% | [8] 63.9% | [9] 75.5% | [20] 95.1% | [10] 96.9% | [12] 73.9% | [13] 61.8% | [14] 89% | [15] 78.5% | [16] 73.5% | [17] 39.9% | [18] 41.5% | [19] 44.3%

C[C@]12CC[C@H]3[C@@H](CC=C4C[C@@H](O)CC[C@@]43C)[C@@H]1CC[C@@H]2C(=O)C/C=N/O
inactive: [1] 86.4% | [2] 81.1% | [3] 85.4% | [4] 95.1% | [6] 71.9% | [7] 92.8% | [8] 88.6% | [9] 82% | [20] 106% | [10] 95.9% | [12] 91.7% | [14] 99.5% | [15] 89.4% | [16] 83.2% | [17] 90.1% | [18] 71.8% | [19] 69.2%
active: [13] -94.6%

Cn1cnc([N+](=O)[O-])c1Sc1nnc(-c2ccccc2)c(-c2ccccc2)n1
inactive: [1] 56% | [2] 74.8% | [3] 100% | [4] 109% | [6] 95.5% | [7] 106% | [8] 64.3% | [9] 67.8% | [20] 76% | [10] 73% | [11] 119% | [12] 72.2% | [13] 55.3% | [15] 65.9% | [17] 97.9% | [19] 41%
active: [16] -7.14% | [18] 8.92%

CCCCCCCCCCCCCCCC(=O)N1CCN(C)CC1
active: [9] -38.1%
inactive: [1] 73.2% | [2] 51.1% | [3] 88.8% | [4] 105% | [6] 68.8% | [7] 81.7% | [8] 88.8% | [20] 88.7% | [10] 86.5% | [12] 74.6% | [13] 40.5% | [15] 81.8% | [16] 69.9% | [17] 92.3% | [18] 34.9% | [19] 61.4%

Oc1ccc(Cn2cc3c(c2-c2ccccc2)CCc2cnoc2-3)cc1
inactive: [1] 100% | [2] 94% | [3] 91.9% | [4] 99.2% | [6] 87.3% | [7] 89.9% | [8] 70.3% | [9] 88.7% | [20] 101% | [10] 102% | [11] 80.2% | [12] 91.7% | [13] 88.8% | [14] 111% | [15] 90% | [16] 81.7% | [17] 104% | [18] 99.1% | [19] 80.5%

COc1cc(-c2cc(/C=C/C(C)=O)[nH]n2)cc(OC)c1OC
inactive: [1] 65.7% | [2] 66.6% | [3] 84.7% | [4] 69.1% | [6] 71.3% | [7] 79% | [8] 84.6% | [9] 62% | [20] 97.4% | [10] 87.2% | [12] 67.5% | [13] 52.4% | [15] 78.7% | [16] 55.2% | [17] 90.7% | [18] 20% | [19] 71.2%

CC(C)C(C)C(N)C(=O)O (centres undefined)
inactive: [1] 97.6% | [2] 107% | [3] 95.2% | [4] 115% | [6] 98.2% | [7] 102% | [8] 113% | [9] 96% | [20] 108% | [10] 101% | [12] 106% | [13] 85.6% | [14] 95.4% | [15] 99% | [16] 99% | [17] 109% | [18] 95.1% | [19] 93%

CCOC(=S)Sc1ccc([N+](=O)[O-])cc1[N+](=O)[O-]
inactive: [1] 82.8% | [3] 99.5% | [4] 111% | [6] 83.7% | [7] 88.4% | [8] 99% | [9] 14.3% | [20] 67.5% | [10] 91.4% | [11] 98% | [13] 78.1% | [14] 94% | [15] 60.4% | [16] 29.9% | [17] 88.2% | [18] 14.4% | [19] 48.5%
active: [2] 0.214%

O=NN(CC(=O)N/N=C/C=C\c1ccccc1)CC(=O)N/N=C/C=C/c1ccccc1
inactive: [1] 94% | [2] 110% | [3] 72.9% | [4] 92.5% | [6] 85.2% | [7] 84.9% | [8] 101% | [9] 87.6% | [20] 99.4% | [10] 111% | [12] 78.1% | [13] 91.9% | [14] 131% | [15] 86.4% | [16] 91.3% | [17] 105% | [18] 94.9% | [19] 96.9%
